Screen size: about 370,000 compounds; about 2,300 (0.62%) were called active. Many of the other results were omitted from the sample, so actives are more common in it than they were. A number with no mark means an inactive call.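 How the source made its calls: active means inhibition above a per-campaign cutoff equal to the mean of compounds falling between control-based bounds plus 3 SD (cut at about 20% in these data); inactive means the rest.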
target: Disintegrin and metalloproteinase domain-containing protein 10 (Homo sapiens) (UniProt O14672); assay: human ADAM10 inhibitors, primary screen, biochemical, QFRET, HTS (AID 720582); settings: recombinant ADAM10, EDANS/DABCYL FRET peptide cleavage, 3 h; at 7 µM; hits give high values;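 further: 0% = DMSO wells while the 100% control is not disclosed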
Sequence (O14672 214-748 limits assumed): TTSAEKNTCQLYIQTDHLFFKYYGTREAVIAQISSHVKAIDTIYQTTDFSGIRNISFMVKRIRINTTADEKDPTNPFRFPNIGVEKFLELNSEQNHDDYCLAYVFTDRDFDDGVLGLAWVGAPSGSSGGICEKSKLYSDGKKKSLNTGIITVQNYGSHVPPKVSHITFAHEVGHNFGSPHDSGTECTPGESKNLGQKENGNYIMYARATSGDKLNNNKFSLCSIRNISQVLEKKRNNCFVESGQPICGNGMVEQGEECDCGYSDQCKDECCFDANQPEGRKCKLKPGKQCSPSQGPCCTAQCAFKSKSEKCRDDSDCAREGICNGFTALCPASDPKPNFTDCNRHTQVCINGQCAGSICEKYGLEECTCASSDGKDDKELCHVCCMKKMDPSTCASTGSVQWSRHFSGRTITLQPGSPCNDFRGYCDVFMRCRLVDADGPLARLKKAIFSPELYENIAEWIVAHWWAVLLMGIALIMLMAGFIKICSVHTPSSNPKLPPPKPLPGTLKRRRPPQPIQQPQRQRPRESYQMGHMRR

Structure (SMILES) | inhibition
CC(C)CNc1cccc2c1S(=O)(=O)N(Cc1cn(Cc3ccccc3C(F)(F)F)nn1)Cc1ccccc1O2 | -26.5%
COc1ccc(OCCn2ccnc2C)cc1 | 3.1%
CC(C)(C)c1ccc(C(=O)Nc2cc(Cl)c(Br)cc2C(=O)O)cc1 | 19.8% (active)
COc1cccc(NC(=O)C/C(C)=N/NC(=O)C2CCCCC2)c1 | 15.3%
CN(CCO)c1cccc2c1S(=O)(=O)N(Cc1cn(Cc3ccc(C(F)(F)F)cc3)nn1)Cc1ccccc1O2 | -6.76%
COc1cccc(N2CCN(CC(=O)N(C)Cc3ccc(F)cc3)CC2)c1 | -2.14%
Cc1ccc(C2CCN(C(=S)Nc3cccc(Cl)c3)C2)cc1 (stereo unspecified) | 8.61%
O=S(=O)(c1ccc(Br)cc1)c1nc(-c2ccccc2)oc1NCc1cccnc1 | 4.12%
Fc1ccc2nc(COCc3nc4ccc(F)cc4[nH]3)[nH]c2c1 | 2.8%
O=C(CCNS(=O)(=O)c1ccccc1C(F)(F)F)NCc1ccc2c(c1)OCO2 | 4.73%
CCOC(=O)[C@@]12CN(C(=O)OC(C)(C)C)CC=C1N(Cc1ccc(OC)cc1)C(=O)[C@H]2CC(=O)NCc1ccc(OC)c(OC)c1 | 1.76%
CCOc1cc(NC(=O)c2ccccc2C(=O)O)c(OCC)cc1NC(=O)c1ccccc1F | 26.7% (active)
CCOC(=O)Cn1c(SC)nc2sc3c(c2c1=O)CC(C)(C)OC3 | -52.7%
COC(=O)[C@]12C[C@H](CC(=O)N3CCOCC3)C(=O)N(Cc3ccc(Cl)cc3Cl)C1=C[C@H](COCc1ccccc1)O[C@@H]2C | 0.45%
Cc1ccc(OCc2nc(C#N)c(N3CCCC3)o2)cc1 | -0.05%
C=CC[C@H](CC(=O)N(CCO)Cc1ccccc1)C(=O)N[C@@H](COC(=O)[C@@H](CC=C)Cc1ccc(F)cc1)Cc1ccccc1 | 28% (active)
O=C1C(=O)N(Cc2ccc(-c3ccsc3)cc2)c2ccc(OC(F)(F)F)cc21 | 3.17%
O=C(C[C@H]1C(=O)N(c2ccc(F)c(F)c2)C[C@@H]1Cc1ccccc1)Nc1ccccc1 | 23.2% (active)
CC(CCN1CCC(C(O)(c2ccccc2)c2ccccc2)CC1)Oc1ccc(Cl)cc1 (stereo unspecified) | 6%
CC(c1c[nH]c2ccccc12)c1c(-c2ccccc2)n(C)c2ccccc12 (stereo unspecified) | -17.9%
COc1ccc(-c2cc(C(=O)N3CCN(Cc4ccc5c(c4)OCO5)CC3)on2)cc1OC | -0.99%

Structure (SMILES) | inhibition
COc1ccc(-c2cc(-c3nnc(SCc4ccc([N+](=O)[O-])cc4)n3N)[nH]n2)cc1 | 0.29%
COc1cccc(CNC(C)C(=O)Nc2ccc(S(=O)(=O)N3CCCC3)cc2)c1 (stereo unspecified) | -0.95%
CC(=O)N1CCc2cc(S(=O)(=O)NCCC(=O)N3CCCC3)ccc21 | -14%
Cc1ccc(OCC(=O)Nc2ccc(C(=O)O)cc2NC(=O)COc2ccc(C)c(C)c2)cc1C | -2.89%
Cc1cccc(CCNS(=O)(=O)c2ccc(S(=O)(=O)NC3CCCC3)cc2)c1 | 27.1% (active)
Cc1ccc(C)c(NS(=O)(=O)c2ccc(OCC(=O)NCc3cccnc3)cc2)c1 | 5.13%
COc1ccc(C(=O)NN2C(=O)C3C(c4ccccc4)C=CC(c4ccccc4)C3C2=O)cc1 (stereo unspecified) | 24.9% (active)
Cc1ccccc1-n1c(SCC(=O)Nc2cccc3ccccc23)nc(O)cc1=O | 27% (active)
COc1ccc(N2C(=O)C(CC(=O)Nc3ccccc3)N(Cc3ccc(OC)c(OC)c3)C2=O)cc1 (stereo unspecified) | 0.53%
Cc1ccc(/C=N/NC(=O)CSc2nc3ccccc3o2)cc1 | 22.1% (active)
S=c1[nH]cc(-c2ccc(Cl)cc2)n1-c1ccccc1 | 22.5% (active)
Nn1c(SCC(=O)N2c3ccccc3Sc3ccccc32)nnc1-c1n[nH]c2c1CCC2 | -5.44%
C[C@H](C(=O)N(C)c1ccccc1)[C@@H](O)c1ccc2ccccc2c1 | -0.77%
COc1cc(C2C(C(=O)c3ccco3)=C(O)C(=O)N2c2cc(C)on2)ccc1OCc1ccccc1 (stereo unspecified) | -2.12%
C=CC[C@@H](Cc1ccc(F)cc1)C(=O)OC[C@H]1CCCN1C(=O)[C@H](CC=C)CC(=O)N(CCO)Cc1ccccc1 | -2.18%
O=C1c2ccccc2C(=O)N1CCOc1ccc(F)cc1 | 0.68%
CCN(C(=O)[C@@H](C1CC1)[C@@H](O)c1ccc2ccccc2c1)c1ccccc1 | 7.43%
Oc1oc(-c2ccccc2Br)nc1/C=N/c1ccccn1 | -33.4%
C=CCn1c(SCC(N)=O)nnc1-c1ccccc1OC | -8.66%
COc1ccc(C(=O)NNc2cc(C)nc(NNC(=O)c3ccc(OC)cc3)n2)cc1 | -1.03%
CCCC(=O)Nc1ccc(C(=O)NCCCn2ccnc2)cc1 | -4.06%

Structure (SMILES) | inhibition
CCOc1ccccc1-c1cc(C(=O)N/N=C(\C)c2cccnc2)c2ccccc2n1 | 0.58%
COc1ccc(-c2cc(-c3nnc(SCC(=O)Nc4cccc5ccccc45)n3N)[nH]n2)cc1 | -7.36%
NC(c1csc(NC(=O)Nc2ccccc2Oc2ccccc2)n1)c1ccccc1Cl (stereo unspecified) | -3.13%
COc1ccc(-n2c(COc3ccccc3)nnc2SCC(=O)Nc2ccc3c(c2)OCO3)cc1 | 2.97%
O=C(Cc1ccc(Cl)c(Cl)c1)Nc1ccc(SC(F)F)cc1 | 24.6% (active)
CSc1ccc(C#N)cc1NC(=O)c1ccc(Cl)cc1 | 7.58%
Cc1c(C=O)c2ccccc2n1CCOc1ccccc1 | 10.4%
CCCC(=O)n1nc(NCc2ccc(OC)cc2)nc1NCc1ccc(OC)cc1 | 21.3% (active)
Cn1c(CNc2nc(-c3ccccc3)cs2)nnc1SCC(=O)c1ccccc1 | 35% (active)
COc1ccc(Cn2cc(COC(=O)N(C)Cc3ccccc3)nn2)cc1 | 1.83%
O=[N+]([O-])c1cccc(S(=O)(=O)N2CCCCCC2)c1 | -4.84%
C[C@@H]1CN([C@@H](C)CO)C(=O)c2cccc(NC(=O)Nc3cccc4ccccc34)c2O[C@H]1CN(C)S(=O)(=O)c1ccccc1F | -24.8%
c1cncc(CNc2ccnc(-c3ccc4c(c3)OCO4)n2)c1 | -4.61%
Cc1ccc(NC(=O)c2nc[nH]c2C(=O)N[C@@H](CCCCNC(=O)OC(C)(C)C)C(=O)OC(C)(C)C)cc1 | 22.4% (active)
C=C(C)C#CC(Cc1ccccc1)N(CC1CC1)/C(N)=N/C(=O)OCc1ccccc1 (stereo unspecified) | -71.4%
O=S1(=O)c2c(NCc3ccco3)cccc2Oc2ccccc2CN1Cc1cn(Cc2cccc(C(F)(F)F)c2)nn1 | -9.48%
CCOC(=O)[C@]12CCCC3=C1N(CCC3)C(=O)[C@@H](CC(=O)NCc1cccs1)C2 | -1.3%
CCNC(=O)CN(c1ccc(C)cc1)S(=O)(=O)c1ccc(SC)cc1 | 2.9%
Cc1ccc(O)c(-c2cc(C(=O)NCc3ccccc3)[nH]n2)c1 | 12.6%
NS(=O)(=O)c1ccc(NC(=O)COC(=O)C2(c3ccc(F)cc3)CCCC2)cc1 | 13%
Cc1cc(C)cc(NC(=O)CSc2ccccc2)c1 | 7.73%

Structure (SMILES) | inhibition
COc1ccc(C(N)c2csc(NC(=O)Nc3cccc(C(F)(F)F)c3)n2)cc1 (stereo unspecified) | 25.5% (active)
Cc1ccc(C)c(NC(=O)NNC(=O)c2ccc3ccccc3c2O)c1 | -78.3%
CC(C)(C)N1C(=O)[C@H]2[C@@H](c3ccc(Br)cc3)N3C(=O)N(c4cccc(Cl)c4)C(=O)[C@@]3(C)[C@H]2C1=O | 33.8% (active)
CCOc1cc(/C=N/NC(=O)c2cc(-c3ccccc3)nc3ccccc23)ccc1O | 22.1% (active)
COC(=O)N(NC(=O)C(O)(C(C)C)C(C)C)c1ccccc1 | -0.6%
Cc1ccc(S(=O)(=O)N2CCN(C(=O)COC(=O)CNC(=O)c3ccc(C(C)(C)C)cc3)CC2)c(C)c1 | -0.12%
CC(C)Oc1cc(F)ccc1-c1cc(C(=O)Nc2ccc(F)cc2)[nH]n1 | 5.58%
COc1ccnc(C(=O)N2CCC(Oc3cccnc3)CC2)c1 | 1.62%
C=CCOc1ccc(/C=N/n2cncn2)cc1OC | -13.5%
COC(=O)[C@@]12C[C@@H](CC(=O)NCCCCc3ccccc3)C(=O)N(CCc3ccc(OC)c(OC)c3)C1=CCC(C)(C)C2 | 20.4% (active)
COc1cc(C(=S)NCc2ccccc2)cc(Br)c1O | 10.6%
COc1ccccc1NS(=O)(=O)c1ccc(C)c(C(=O)NNC(=O)c2csc(N3CCOCC3)n2)c1 | 8.51%
COc1ccc(Cl)cc1NC(=O)COC(=O)c1ccc(Br)o1 | -6.92%
CC(C)C(C#CC1CC1)N(Cc1ccc2c(c1)OCO2)C(N)=NC(=O)/C=C/c1cccc(C(F)(F)F)c1 (stereo unspecified) | -4.29%
COC(=O)c1cccc(Cn2ccc3ccc(-c4ccc5ccn(C(=O)c6ccccc6C)c5c4)cc32)c1 | -41.7%
CC(CCN1CCC(C(O)(c2ccccc2)c2ccccc2)CC1)Oc1ccc(C(F)(F)F)cc1 (stereo unspecified) | 5.96%
CCOC(=O)c1csc(NC(=O)Nc2cccc(OC)c2)n1 | 0.5%
O=C(CSc1nnc(-c2ccccn2)n1-c1ccccc1)Nc1ccc2cn[nH]c2c1 | 1.78%
